The values below come from PubChem BioAssay (NCATS).

Test [1] can be described thus: qHTS for Activators of Parkin Expression: LOPAC Validation Assay (NLuc Reporter) (AID 720572). In a few lines: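 NLuc signal, read 10 min after reagent and following a prior FLuc read, is normalized to DMSO (0) and positive controls (100%). Cells: neuronal Parkin-promoter coincidence reporter line; compounds tested 7-point, 24 h, 37 C, 5% CO2.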
(In general: In qHTS, concentration-response curves come from the screen itself.)

Test [2] in a line: qHTS for Activators of Parkin Expression: LOPAC Validation Assay (FLuc Reporter) (AID 720573). In a few lines: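 FLuc luminescence read-out from a neuronal line expressing a Parkin-promoter-driven coincidence reporter. Cells treated 24 h at 37 C, 5% CO2 with compounds at 7 concentrations; signal increase normalized to DMSO and positive control.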
The target of test [3] is T1, Hexokinase-4 (Homo sapiens) + Glucokinase regulatory protein (Homo sapiens) (UniProt P35557+Q14397). The test can be described thus: qHTS assay for inhibitors of recombinant human GCK-GKRP interaction: Diaphorase-coupled assay (AID 743205). In a few lines: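 Resorufin fluorescence (525/590 nm), read each minute over 30 min, reports GCK activity coupled via G6PDH and diaphorase. Reaction: 10 nM GST-GCK, 10 nM FLAG-GKRP, 5 mM glucose, 0.4 mM ATP, 0.15 mM NADP+, 0.1 mM resazurin.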
T1 sequence (P35557 whole entry, looked up): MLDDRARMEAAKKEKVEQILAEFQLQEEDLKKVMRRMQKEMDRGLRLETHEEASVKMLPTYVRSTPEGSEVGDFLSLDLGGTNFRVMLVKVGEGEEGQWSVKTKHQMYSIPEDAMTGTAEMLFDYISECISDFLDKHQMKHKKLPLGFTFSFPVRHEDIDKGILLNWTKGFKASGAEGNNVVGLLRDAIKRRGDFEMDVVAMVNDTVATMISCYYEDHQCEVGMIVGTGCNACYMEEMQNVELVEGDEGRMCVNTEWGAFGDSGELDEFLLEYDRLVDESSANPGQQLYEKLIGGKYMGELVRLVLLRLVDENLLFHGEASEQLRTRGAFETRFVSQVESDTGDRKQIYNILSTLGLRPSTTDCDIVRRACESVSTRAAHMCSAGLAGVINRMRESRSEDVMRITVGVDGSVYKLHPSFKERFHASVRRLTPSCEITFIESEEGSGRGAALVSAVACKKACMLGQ
T1 sequence (Q14397 whole entry, looked up): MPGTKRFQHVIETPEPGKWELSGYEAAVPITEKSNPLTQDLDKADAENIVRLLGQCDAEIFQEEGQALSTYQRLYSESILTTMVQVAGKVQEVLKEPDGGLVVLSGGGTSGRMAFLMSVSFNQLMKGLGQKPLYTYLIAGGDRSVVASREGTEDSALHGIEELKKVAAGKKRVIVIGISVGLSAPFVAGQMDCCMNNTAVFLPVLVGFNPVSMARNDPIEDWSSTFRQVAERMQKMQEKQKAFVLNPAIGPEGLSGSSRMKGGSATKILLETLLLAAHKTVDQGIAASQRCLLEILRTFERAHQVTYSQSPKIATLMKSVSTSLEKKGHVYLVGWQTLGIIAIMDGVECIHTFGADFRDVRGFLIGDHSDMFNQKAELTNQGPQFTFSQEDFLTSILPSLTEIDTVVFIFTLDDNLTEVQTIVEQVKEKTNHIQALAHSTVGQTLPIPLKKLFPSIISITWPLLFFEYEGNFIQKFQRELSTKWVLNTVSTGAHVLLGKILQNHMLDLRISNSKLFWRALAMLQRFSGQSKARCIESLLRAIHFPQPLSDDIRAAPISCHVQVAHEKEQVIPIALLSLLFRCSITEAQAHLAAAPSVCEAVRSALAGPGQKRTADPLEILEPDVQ

Test [4] deals with T1, Hexokinase-4 (Homo sapiens) + Glucokinase regulatory protein (Homo sapiens). The test can be described thus: qHTS assay for inhibitors of recombinant human GCK-GKRP interaction: ADP-Glo assay (AID 743206).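 Further: plate controls were DMSO plus enzyme for no effect and no enzyme for full effect.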 Put shortly:
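Pin-transferred compounds meet a 15 nM GST-GCK/15 nM FLAG-GKRP/2 uM S6P mix (dispense concentrations). ATP is then added to 0.4 mM final with 5 mM glucose, and the reaction runs 60 min at room temperature. ADP is quantified luminescently.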

Test [5] has the same target. The test can be described thus: qHTS assay for inhibitors of recombinant human GCK-GKRP interaction: HTRF assay (AID 743207).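 Further: 0% = DMSO with GCK present and -100% = DMSO wells lacking GCK.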 In a few lines: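 HTRF read-out (ex 320 nm; 615/665 nm emission) after 60 min RT equilibration of 5 nM GST-GCK, 5 nM FLAG-GKRP, 2 uM S6P, compound and anti-FLAG/anti-GST detection antibodies; signal normalized between DMSO wells with and without GCK.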

Test [6] is described as follows: qHTS Assay for Identifying Gametocytocidal Compounds (AID 743244). Further: potency means the concentration at half of the fitted maximal effect.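 On max response: on the % scale 0 is the no-effect control and ±100 the full control effect; actives lower the fluorescent signal which means gametocytes are killed.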 The conditions noted are these: P. falciparum 3D7 stage III-V gametocytes, alamarBlue, 72 h; max response: stronger effect = lower value. Put shortly:
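Viability read-out was resazurin reduction (alamarBlue, 24 h) measured at Ex 525/Em 598 nm. Beforehand, late-stage (III-V) 3D7 P. falciparum gametocytes at 20,000 cells/well were incubated with compound 72 h at 37C under 5% CO2.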

Test [7] in a line: qHTS assay for small molecule agonists of the antioxidant response element (ARE) signaling pathway measured by Nrf2-dependant transcriptional activity (AID 720636; active means well fitted curve in the direction sought with a large enough effect in the repeat runs; an effect the other way counts as inactive or inconclusive; further: % of control where 0% means no effect). In a few lines: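 Nrf2-dependent transcription read as ONE-Glo luciferase signal from ARE-luc HepG2 reporter cells after 16 hr compound treatment at 37 C, 5% CO2, in assay medium with 1% dialyzed FBS.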
The nature of test [8]: qHTS assay for small molecule agonists of the antioxidant response element (ARE) signaling pathway measured by Nrf2-dependant transcriptional activity - cell viability counter screen (AID 720653; active means well fitted curve in the direction sought with a large enough effect in the repeat runs; an effect the other way counts as inactive or inconclusive; further: on the % scale 0 is the no-effect control and ±100 the full control effect). The following applies: ARE-bla HepG2 viability, CellTiter-Glo ATP luminescence, 16 h; max response: stronger effect = lower value. Put shortly: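 ARE-bla HepG2 cells treated with compounds for 16 h at 37C; this counter screen measures viability as intracellular ATP by CellTiter-Glo luminescence after 30 min at room temperature.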

Test [9] can be described thus: qHTS assay for cell viability of HEK293 cells (AID 743288). Further: on the % scale 0 is the no-effect control and ±100 the full control effect; nearly all actives have a fitted effect of over 50% in size. The following applies: ATP luminescence (CellTiter-Glo), 18 h, stronger effect = lower value. Put shortly: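 ATP luminescence (CellTiter-Glo) reports metabolically competent cell number after parental HEK293 cells, 2,000/well, were treated with DMSO-dissolved compounds for 18 h at 37 C; reagent incubation 30 min, room temperature.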

The nature of test [10]: qHTS assay for small molecule antagonists of the retinoid-related orphan receptor gamma (ROR-gamma) signaling pathway - cell viability counter screen (AID 720652; active means well fitted curve in the direction sought with a large enough effect in the repeat runs; an effect the other way counts as inactive or inconclusive;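 further: CHO reporter cells with doxycycline-induced ROR-gamma expression; series mostly up to about 92 µM; compound exposure lasted 16 hr before ATP read; on the % scale 0 is the no-effect control and ±100 the full control effect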). Put shortly: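 Steps: seed CHO cells bearing TET-inducible ROR and ROR response element-luciferase; rest 5 hr at 37 C; add compound, then doxycycline; incubate 16 hr; add CellTiter-Glo and read luminescence as ATP-based viability.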

“And” between values parts separate entries of the source, which are not always exact repeats. Equal entries are not always repeated. Values without a mark were called inactive. Records with an inconclusive call do not appear. The source made the active and inactive calls. Unless noted, the call rests on the fitted dose curve; in most records, active means well fitted curve in the direction sought with a large enough effect; inconclusive means small, poorly fitted or top-dose-only effect, or another doubt; inactive means no such curve, though single readings can be large; an effect the other way counts as inactive or inconclusive.

`NC(N)=NCCC[C@H](N)C(=O)O`: the Potency result in test [1] was “inactive”. For the same compound, the call in test [2], in test [3], in test [4] and in test [5] was inactive. In addition, the max response in test [6] is -1.84% and -1.95%.
On to `CCN(CC)CCNC(=O)c1cc(Cl)c(N)cc1OC`, for which the Potency result in [1] was “inactive”. Further, the call in test [2], in [3], in test [4] and in [5] was inactive. Besides, in test [6], the max response was -1.62%.
For the compound `CNC(=O)Oc1ccc2c(c1)[C@]1(C)CCN(C)[C@@H]1N2C`, the Potency entry in test [1] was “inactive”. In addition, the compound was classed as inactive in test [2], in [7], in [4] and in test [5]. Further, the max response in test [8] is -1.23%; in test [9] it was -7.46%.
Take `C#CCN(C)Cc1ccccc1`: in test [1], the Potency result was “inactive”. The compound was called inactive in [2], in test [3], in test [4] and in [5]. Moreover, the max response in test [6] is 14.1% and 13.7%.
For the compound `CNCCC(Oc1ccc(C(F)(F)F)cc1)c1ccccc1` (stereo not drawn), the Potency result in [1] was “inactive”. Besides, the outcome in test [2], in test [3], in [4] and in test [5] was inactive.
With `CC1=C(CC(=O)O)c2cc(F)ccc2/C1=C\c1ccc(S(C)(=O)=O)cc1`, in test [1], the Potency result was “inactive”. Also, the call in test [2], in test [3], in test [4] and in [5] was inactive.
In the case of `C[C@]12C[C@H](O)[C@H]3[C@@H](CCC4=CC(=O)CC[C@@]43C)[C@@H]1CC[C@@H]2C(=O)CO`, the Potency entry in [1] and in [10] was “inactive” in each case. Moreover, the result in test [2], in test [7], in test [3], in test [4] and in [5] was inactive. Moreover, the max response in [8] is -15.9% and -13%; in test [6], -3.84% and -1.24%; in [9] it was -14.2% and 1.25%.
Turning to `CC(=O)OCC(=O)[C@@]1(O)CC[C@H]2[C@@H]3CCC4=CC(=O)CC[C@]4(C)[C@H]3C(=O)C[C@@]21C`, the Potency entry in test [1] is “inactive”. Also, the compound was classed as inactive in test [2], in [3], in test [4] and in test [5]. Besides, the max response in test [6] was -5.84%.
In the case of `CC(C)(C)[C@]1(O)CCN2C[C@H]3c4ccccc4CCc4cccc(c43)[C@@H]2C1`, the Potency entry in [1] was “inactive”. In addition, the outcome in [2], in [3], in test [4] and in test [5] was inactive. Further, in test [6], the max response was 13.6% and 4.8%.
Turning to `CC(C)(C(=O)O)c1ccc(C(O)CCCN2CCC(C(O)(c3ccccc3)c3ccccc3)CC2)cc1` (stereo not drawn), the Potency result in test [1] was “inactive”. Also, the compound was classed as inactive in test [2], in test [3], in test [4] and in test [5]. Besides, in [6], the max response was -3.24% and 8.77%.
Take `C[C@]12CC[C@@H]3c4ccc(O)cc4CC[C@H]3[C@@H]1CCC2=O`: the Potency result in [1] was “inactive”. Moreover, the compound was called inactive in [2], in test [7], in test [3] and in test [4]. The max response in [8] was -0.718%; in test [9] it was -13%.
With `OCCN1CCN(CCCN2c3ccccc3Sc3ccc(Cl)cc32)CC1`, in [1], the Potency entry was “inactive”. For the same compound, the result in test [2], in test [3], in test [4] and in [5] was inactive.
`CN1CCN(C2Cc3ccccc3Sc3ccc(Cl)cc32)CC1` (stereo not drawn): the Potency entry in test [1] is “inactive”. Moreover, the compound was classed as inactive in test [2], in test [3], in [4] and in test [5].
For `CC(C)C(=O)c1c(C(C)C)nn2ccccc12`, in test [1], the Potency entry was “inactive”. Further, the outcome in [2], in [3], in test [4] and in test [5] was inactive.
In the case of `CNCC(O)c1ccc(O)c(O)c1` (stereo not drawn), the Potency result in test [1] is “inactive”. Moreover, the compound was called inactive in test [2], in test [3], in [4] and in [5].
Turning to `CC(CN(C)C)CN1c2ccccc2CCc2ccccc21` (stereo not drawn), the Potency result in [1] was “inactive”. For the same compound, the compound was classed as inactive in [2], in test [3], in [4] and in test [5]. Further, the max response in test [6] was 4.34%.
Take `CC(CN1c2ccccc2Sc2ccccc21)N(C)C` (stereo not drawn): the Potency result in test [1] was “inactive”. In addition, the outcome in test [2], in test [7], in test [3], in [4] and in [5] was inactive. Besides, the values for the max response in test [8] and in test [9] were -20.1% and -10.5%, respectively.
On to `Nc1ncnc2c1ncn2[C@@H]1O[C@H](CO)[C@@H](O)[C@H]1O`, for which the Potency entry in test [1] is “inactive”. Besides, the compound was classed as inactive in [2], in [3], in test [4] and in [5]. Also, the max response in test [6] is -0.147% and 30.2%.
Regarding `CC(C(O)c1ccc(O)cc1)N1CCC(Cc2ccccc2)CC1` (stereo not drawn), the Potency entry in [1] is “inactive”. Also, the outcome in test [2], in [3], in test [4] and in test [5] was inactive. The Potency in [6] is 2820 nM (active).
With `CN(C)CCCN1c2ccccc2Sc2ccc(Cl)cc21`, the Potency result in test [1] was “inactive”. Further, the outcome in [2], in test [7], in [3], in [4] and in [5] was inactive. The max response in [9] is -23.7%.
On to `CNCCCC1c2ccccc2C=Cc2ccccc21`, for which the Potency result in test [1] is “inactive”. Moreover, the result in [2], in test [3], in test [4] and in test [5] was inactive.
`Nc1cc(=O)[nH]c(N)n1`: the Potency entry in test [1] was “inactive”. For the same compound, the compound was called inactive in [2], in test [3], in [4] and in test [5].
For `CC(C)NC[C@H](O)c1ccc(O)c(O)c1`, in test [1], the Potency result is “inactive”. The call in test [2], in test [3], in [4] and in test [5] was inactive. For the same compound, the max response in test [6] is -9.19% and 21.1%.
On to `NC(=O)c1ncn([C@@H]2O[C@H](CO)[C@@H](O)[C@H]2O)n1`, for which, in test [1], the Potency result was “inactive”. The compound was called inactive in test [2], in test [7], in test [3], in test [4] and in [5]. Besides, the max response in test [8] was -11.8%; in test [6], -2.06% and 29.2%; in test [9], -7.49%.
